Screens as filed in PubChem BioAssay.
This is a sample that favours compounds with a hit; in the whole collection about 2.3% have one here.
SIRT5 inh = sirtuin-5 (human) deacylase inhibition; Q9NXA8; Purified SirT5, succinyl-peptide AMC, trypsin-coupled fluorescence; inhibition, % at 15 µM; 330,000 tested, 1.1% active; AID 652115; in the data active = inhibition above about 15%; inconclusive = no clear call, values can overlap the other calls
Target sequence (Q9NXA8 whole entry, looked up): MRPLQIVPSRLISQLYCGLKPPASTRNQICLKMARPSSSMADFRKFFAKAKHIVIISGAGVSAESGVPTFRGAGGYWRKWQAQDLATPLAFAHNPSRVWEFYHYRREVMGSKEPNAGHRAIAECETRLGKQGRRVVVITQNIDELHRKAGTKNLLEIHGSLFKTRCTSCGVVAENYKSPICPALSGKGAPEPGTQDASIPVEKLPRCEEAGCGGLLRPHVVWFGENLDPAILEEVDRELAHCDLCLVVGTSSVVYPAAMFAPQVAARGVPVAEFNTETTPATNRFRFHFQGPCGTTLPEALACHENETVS
PDI turbidity = PDI (human) enzyme inhibition | PDI insulin aggregation turbidity, A650, 90 min | inhibition, % at 10 µM | 350,000 tested, 0.052% active | AID 588391;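 active = mean inhibition across replicates of 30% or more, whatever share of single replicates reach that level; inconclusive = mean inhibition below 30% while every single replicate reaches 30%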
Rtt109 Vps75 = blocks Candida albicans Rtt109/Vps75 acetyltransferase activity; inhibition, % at 34.9 µM; AID 540336; purified Rtt109/Vps75, ThioGlo CoA-SH fluorescence, 4 h; Q5AAJ8; 330,000 tested, 0.16% active;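 active = inhibition of at least 50% in every replicate; inconclusive = best replicate reaches 50% inhibition but some replicates fall short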
Target sequence (Q5AAJ8 whole entry, looked up): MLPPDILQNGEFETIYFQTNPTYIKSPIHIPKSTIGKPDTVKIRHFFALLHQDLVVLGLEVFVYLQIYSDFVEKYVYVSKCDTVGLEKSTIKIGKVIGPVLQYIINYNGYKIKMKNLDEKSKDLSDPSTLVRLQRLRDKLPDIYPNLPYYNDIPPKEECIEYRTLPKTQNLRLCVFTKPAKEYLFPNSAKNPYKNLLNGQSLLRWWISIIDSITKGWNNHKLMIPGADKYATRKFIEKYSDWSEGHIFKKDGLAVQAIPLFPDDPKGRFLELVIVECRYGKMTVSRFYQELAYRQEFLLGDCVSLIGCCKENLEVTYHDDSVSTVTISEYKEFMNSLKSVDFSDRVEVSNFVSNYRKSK
ERp5 block = inhibitors of human ERp5 | Q15084 | ERp5 insulin aggregation, absorbance 650 nm, 90 min | inhibition, % at 9.99 µM | 350,000 tested, 0.05% active;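 active = mean replicate inhibition above about 25%, with every replicate also reaching it, limit read from the data, passing the limit was not always enough; inconclusive = only one of those two criteria met; inactive = neither criterion met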
DENV2 CPE = protects cells from dengue virus 2 cytopathic effect. CPE inhibition, % at 9.99 µM. 350,000 tested, 1.7% active. DENV2-infected cells, cytopathic effect rescue, plate reader; in the data active = CPE inhibition above about 20%, passing the limit was not always enough; inconclusive = no clear call, values can overlap the other calls; tested in BHK-21 cells;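 also: 0% = median of neutral control wells and 100% = median of positive control wells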
The depositor's hits bear a star; ? = inconclusive; . = no result given; ! = a repeat was not active.

SMILES | SIRT5 inh | PDI turbidity | Rtt109 Vps75 | ERp5 block | DENV2 CPE
COc1ccc(NC(=O)Nc2ccc3c(c2)C(=O)N([C@H](C)CO)C[C@H](C)[C@@H](CN(C)Cc2ccc4c(c2)OCO4)O3)cc1 | 16* | . | . | -2 | 2
C[C@@H]1CCCCO[C@@H](CN(C)C(=O)CCCN(C)C)[C@@H](C)CN([C@@H](C)CO)C(=O)c2cc(NC(=O)CCCN(C)C)ccc2O1 | -2 | . | . | -3 | -1
COc1ccc2c3c([nH]c2c1)[C@@H](CO)N(Cc1ccccc1Cl)CC31CCN(C(=O)C2CC2)CC1 | -1 | . | . | 4 | ?
O=C(NCc1ccccc1)C1=C[C@H](C2CCCCC2)C[C@H](OCc2ccc(CO)cc2)O1 | 5 | 4 | 2 | 2 | -4
Cc1ccccc1C(=O)NC(=S)NCCC1=CCCCC1 | 35* | -3 | -1 | -3 | -5
CCCCN1C[C@H](Cc2ccccc2)[C@@H](CC(=O)Nc2ccc(OC)cc2)C1=O | 1 | -3 | . | -1 | 3
O=C(Nc1ccc2c(c1)[C@H]1C[C@H](CC(=O)N3CCc4ccccc4C3)O[C@H](CO)[C@H]1O2)Nc1ccccc1F | 15* | . | . | 1 | 3
C[C@H](CO)N1C[C@H](C)[C@H](CN(C)Cc2cccc(F)c2)Oc2ncc(Br)cc2C1=O | -3 | 1 | . | 82*! | -6
Cc1noc(C)c1NC(=O)N[C@@H]1CC[C@@H](CCNC(=O)C2CCCC2)O[C@H]1CO | 2 | . | . | -3 | 25*
Nc1ccc(C(=O)O)c(O)c1 | 15*! | 3 | 2 | -1 | 1
Cc1cccnc1C(NC(=O)C1CCN(CCCc2ccccc2)CC1)c1ccc(Cl)cc1 (configuration not stated) | 2 | -3 | . | 5 | 20*
O=S(=O)(c1ccc(F)cc1)N1CCCCN2[C@@H](CO)[C@H](c3ccc(C#CC4CCCC4)cc3)[C@@H]2C1 | 27* | . | . | 0 | -4
CC=Cc1ccc2n(c1=O)C[C@@H]1[C@@H](CO)[C@H](C(=O)N3CCc4ccccc4C3)[C@H]2N1Cc1ccncc1 (mixture of isomers) | -18 | . | . | -10 | 0
C[C@@H]1CN([C@H](C)CO)C(=O)c2cccc(NS(=O)(=O)c3ccc(Cl)cc3)c2O[C@H]1CN(C)Cc1ccncc1 | 0 | . | . | 4 | 8
C[C@@H]1CN([C@@H](C)CO)C(=O)c2cc(NC(=O)Nc3ccc(C(F)(F)F)cc3)ccc2O[C@H]1CN(C)Cc1ccccc1 | 7 | . | . | -4 | 5
O=C(Nc1ccccc1C(=O)NCc1cccnc1)c1ccccc1Cl | -1 | -9 | 4 | -3 | 64*
C[C@H](CO)N1C[C@H](C)[C@@H](CN(C)C(=O)Nc2cccc3ccccc23)Oc2ccc(NC(=O)C3CC3)cc2C1=O | 1 | . | . | 3 | -4
CO[C@@H]1CN(C)C(=O)c2cc(NS(=O)(=O)c3ccccc3)ccc2OC[C@@H](C)NC[C@@H]1C | . | . | . | -2 | 29*
CCS(=O)(=O)NCC[C@H]1CC[C@H](NS(=O)(=O)c2cccc(F)c2)[C@H](CO)O1 | 7 | . | . | -5 | .
COc1ccccc1C(=O)Nc1ccc2c(c1)C(=O)N(C)C[C@H](OC)[C@H](C)CN(CC1CC1)[C@H](C)CO2 | -2 | . | . | -4 | -3
C[C@H](CO)N1C[C@H](C)[C@H](CN(C)S(=O)(=O)c2cccc(F)c2)Oc2ncc(-c3cc4ccccc4o3)cc2C1=O | 15* | . | . | 2 | .
O=C(Nc1ccccc1)N1C[C@@H]2[C@H](c3ccccc31)[C@@H](CO)N2Cc1ccccc1Cl | 2 | . | . | 3 | 37*
O=C(NCc1nc2ccccc2[nH]1)C1=C[C@@H](c2coc3ccccc3c2=O)C[C@@H](OCCCCO)O1 | -1 | . | . | -5 | 82*
O=C(C[C@H]1CC[C@H]2[C@@H](COC[C@@H](O)CN2Cc2cccc(C(F)(F)F)c2)O1)NCc1ccc(F)cc1 | 2 | . | . | 21 | 111*
Fc1ccccc1-c1nc(-c2ccc(-c3nn[nH]n3)cc2)no1 | -5 | -5 | 4 | -4 | 20*
SMILES | SIRT5 inh | PDI turbidity | Rtt109 Vps75 | ERp5 block | DENV2 CPE
C[C@@H]1CN([C@H](C)CO)C(=O)c2cccc(NC(=O)Nc3ccc4c(c3)OCO4)c2O[C@H]1CN(C)C(=O)Nc1cccc2ccccc12 | 0 | . | . | -4 | 0
Cc1noc(C)c1NC(=O)Nc1ccc2c(c1)C(=O)N([C@@H](C)CO)C[C@@H](C)[C@@H](CN(C)C(=O)CCCN(C)C)OCCCC[C@H](C)O2 | -9 | . | . | -18 | -1
CO[C@@H](CN(C)C(=O)c1ccc2c(c1)OCO2)[C@@H](C)CN([C@@H](C)CO)S(=O)(=O)c1ccccc1 | -2 | . | . | 4 | 2
Cc1cccc(NC(=O)c2nc[nH]c2C(=O)NCCCNC(=O)c2[nH]cnc2C(=O)Nc2cccc(C)c2)c1 | -3 | 8 | 4 | 17 | 45*
O=C(c1ccc(CNc2c(N3CCCC3)c(=O)c2=O)cc1)N1CCN(C2CCCCC2)CC1 | 2 | -9 | -8 | 1 | 78*
CCCC#Cc1ccc([C@H]2[C@H]3CN(CC4CC4)CCCCN3[C@H]2CO)cc1 | -6 | . | . | 11 | -9
CC#CCN1C(=O)N[C@@H](c2ccccc2)C(C(=O)OC)=C1C | 0 | 5 | -1 | 2 | 33*
CN(C)C(=O)c1cccc(-c2ccc3c(c2)[C@@H]2[C@@H](CCN2C(=O)C2CCOCC2)[C@H](CO)N3)c1 | 1 | . | . | -6 | -3
Cc1noc(C)c1NC(=O)Nc1ccc2c(c1)CC(=O)N([C@@H](C)CO)C[C@H](C)[C@@H](CN(C)C(=O)Nc1ccccc1)O2 | 1 | . | . | 0 | 83*
C[C@@H]1CN([C@H](C)CO)S(=O)(=O)c2ccc(C#Cc3ccc(F)cc3)cc2O[C@@H]1CN(C)C(=O)NC1CCCCC1 | 19* | . | . | 0 | 8
CSc1ccccc1OCc1cc(C(=O)N2CCc3[nH]cnc3C2c2ccccn2)no1 (configuration not stated) | -2 | 2 | -12 | -2 | 50*
Cc1noc(C)c1NC(=O)N(C)C[C@H]1OCCCC[C@H](C)Oc2ccc(NS(=O)(=O)c3cccs3)cc2C(=O)N([C@H](C)CO)C[C@@H]1C | -1 | . | . | -2 | -6
Cc1ccc(S(=O)(=O)N(C)C[C@H]2Oc3cc(-c4cccc(F)c4)ccc3S(=O)(=O)N([C@@H](C)CO)C[C@@H]2C)cc1 | ? | . | . | -2 | -8
Cc1c(C(N)=O)sc(N)c1C(=O)OC(C)C | . | 4 | -1 | . | .
C[C@@H]1CN([C@@H](C)CO)C(=O)CCCn2cc(nn2)CO[C@@H]1CN(C)Cc1cccc(C(F)(F)F)c1 | 2 | . | . | 9 | -2
CC(O)[C@H]1CNC(=S)N1CCc1cccc(F)c1 (some centres not stated) | -1 | 3 | -4 | 1 | -6
O=C(CSc1nc2ccsc2c(=O)n1CC1CCC(C(=O)O)CC1)c1ccc(F)cc1 (configuration not stated) | 0 | -5 | 1 | -2 | 10
O=C(COc1ccccc1)N/N=C/c1ccc2c(c1)OCO2 | 21* | 1 | 17 | 14 | 4
O=[N+]([O-])c1ccc(O)c(/C=N/n2cnc3ccccc32)c1 | 3 | -3 | 3 | -8 | 70*
CO[C@H]1CN(C)C(=O)c2cc(NS(=O)(=O)c3ccccc3)ccc2OC[C@H](C)NC[C@H]1C | . | . | . | -3 | 1
COc1cccc(-c2ccc([C@@H]3[C@H]4CN(C(=O)CN5CCOCC5)CC(=O)N4[C@H]3CO)cc2)c1 | 0 | . | . | 6 | -11
